This is a sample that favours compounds with a hit; in the whole collection about 18% have one here.
TDP1 block: inhibitors of human tyrosyl-DNA phosphodiesterase TDP1; AID 485290; Potency, µM (doses to about 130 µM), inactives show at the top dose activity change, negative = inhibition, most hits filed as inhibitors; recombinant TDP1, AlphaScreen DNA substrate cleavage; Q9NUW8; hit rate 0.28% among 350,000; further: nearly all actives have a fitted effect of over 40% in size
Target sequence (Q9NUW8 whole entry, looked up): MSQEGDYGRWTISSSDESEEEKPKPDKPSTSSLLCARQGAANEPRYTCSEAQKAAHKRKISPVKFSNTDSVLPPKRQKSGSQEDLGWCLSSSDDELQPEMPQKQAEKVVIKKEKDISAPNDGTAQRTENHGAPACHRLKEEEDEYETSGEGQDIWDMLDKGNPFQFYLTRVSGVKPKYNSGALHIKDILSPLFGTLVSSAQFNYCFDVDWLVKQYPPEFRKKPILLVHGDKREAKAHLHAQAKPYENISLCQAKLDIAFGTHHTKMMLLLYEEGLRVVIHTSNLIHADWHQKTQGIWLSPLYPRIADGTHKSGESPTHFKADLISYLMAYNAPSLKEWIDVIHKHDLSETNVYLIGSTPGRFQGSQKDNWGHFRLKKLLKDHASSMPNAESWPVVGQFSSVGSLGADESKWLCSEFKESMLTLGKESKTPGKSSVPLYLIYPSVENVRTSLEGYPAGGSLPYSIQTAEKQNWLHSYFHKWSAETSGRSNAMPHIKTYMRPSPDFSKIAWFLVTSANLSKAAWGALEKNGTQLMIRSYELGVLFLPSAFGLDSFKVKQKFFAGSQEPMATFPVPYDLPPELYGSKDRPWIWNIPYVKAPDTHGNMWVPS
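Steps: enzyme plus compound, 15 min RT; add biotin/phosphotyrosine-FITC oligonucleotide (15 nM final), react 5 min; add donor/acceptor beads (10 ug/ml final), 10 min; read AlphaScreen. Tdp1 at 1 nM final.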
GCN5L2 inh: GCN5L2 (KAT2A) acetyltransferase inhibition; hit rate 0.21% among 390,000; Q92830; Potency, µM (titrated, usually from 58.9 µM), inactives show top-dose activity change, negative = inhibition, most hits filed as inhibitors; GCN5L2 HAT assay, ThioGlo1 CoA-SH fluorescence
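Titration-based screen in which CoA formation is detected via maleimide probe ThioGlo1 (50uM) turning fluorescent on thiol reaction; substrates H3(1-25) 75uM and acetyl-CoA 70uM, GCN5L2 20nM, 20 min incubation at room temperature.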
TDP1 cell CPT: growth inhibition of DT40 Tdp1-/-;hTDP1 cells with camptothecin (screen for TDP1 inhibitors); chicken DT40 Tdp1-/-;hTDP1 cells + 20 nM CPT, ATP luminescence, 48 h; Potency, µM (top dose mostly 46.2 µM), without a hit: at the top dose activity change, negative = growth inhibition, most hits filed as inhibitors; AID 686979; hit rate 12% among 420,000; further: nearly all actives have a fitted effect of over 55% in size
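Cell growth measured by CellTiter-Glo luminescence after a minimum 48 h, 37 C compound exposure with 20 nM CPT in Tdp1-knockout DT40 cells stably expressing hTDP1, seeded 400/well; qHTS titration format.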
VDR inh: blocks the human vitamin D receptor. VDR-SRC2-3 peptide fluorescence polarization, 2 h. P11473. hit rate 0.93% among 400,000. Potency, µM, inactives show max response, negative = inhibition, most hits filed as inhibitors
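Compounds are added to VDR with labelled SRC2-3 coactivator peptide and held 2 h at room temperature. Inhibition of the VDR–peptide interaction is then read as a change in fluorescence polarization.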
PLK1 PBD inh: PLK1 (human) polo-box domain binding inhibition; P53350; Plk1 PBD binding of FITC phosphopeptide, fluorescence polarization; Potency, µM, inactives show max response, negative = inhibition, hits mostly inhibitors; AID 720504; hit rate 2.8% among 360,000; further: series mostly up to about 57 µM; nearly all actives have a fitted effect of over 65% in size
TDP1 cell noCPT: qHTS for Inhibitors of human tyrosyl-DNA phosphodiesterase 1 (TDP1): qHTS in cells in absence of CPT. hit rate 15% among 420,000. AID 686978, 2013. Potency, µM (top dose mostly 46.2 µM), inactives show at the highest dose activity change, negative = growth inhibition, usual class: inhibitors. DT40 Tdp1-/- hTDP1 cells, no CPT, ATP luminescence, 48 h; further: nearly all actives have a fitted effect of over 55% in size
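Compound effects on proliferation are scored in DT40 Tdp1-/-;hTDP1 cells in the absence of CPT. ATP levels (CellTiter-Glo luminescence) are recorded after a ≥48 hr, 37 °C incubation.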
* hit, by the source's call; ? = inconclusive; . = no result shown; [ ] = another dose, or the depositor's remark. The call rests on the fitted dose curve; in most records, active means well fitted curve in the direction sought with a large enough effect; inconclusive means small, poorly fitted or top-dose-only effect, or another doubt; inactive means no such curve, though single readings can be large; an effect the other way counts as inactive or inconclusive. On the % scale 0 is the no-effect control and ±100 the full control effect; potency means the concentration at half of the fitted maximal effect.

SMILES	TDP1 block	GCN5L2 inh	TDP1 cell CPT	VDR inh	PLK1 PBD inh	TDP1 cell noCPT
O=C(Nc1ccc2c(c1)OCCO2)C(c1ccncc1)n1c(=O)c(-c2cc3ccccc3[nH]2)nc2ccccc21 (stereo not drawn)	.	.	?	.	-13%	?
O=C(CNc1cccc(S(=O)(=O)N2CCOCC2)c1)Nc1ccc(C(F)(F)F)cc1	4%	-17%	?	-16%	-5%	16µM*
CCOC(=O)c1cc(-c2ccccc2)n(CC(=O)Nc2ccc(OC)cc2OC)c1C	9%	-4%	16µM*	15%	.	?
Cc1ccc(Cn2nnc3c(=O)n(CC(=O)N4CCN(c5ccccc5)CC4)cnc32)cc1	7%	-10%	21µM*	-4%	-10%	?
CCCCN(CCCC)Cc1cc(=O)oc2cc(C)c(Cl)cc12	.	.	?	.	-16%	?
Clc1ccc(Oc2nc3c(Cl)cccc3s2)cc1Cl	.	-3%	-6%	17%	-9%	?
COc1c(F)c(F)c(C(=O)Nc2ccc3oc(-c4ccncc4)nc3c2)c(F)c1F	7%	-17%	-10%	0%	-7%	-18%
CCn1cc(C2=NC(CC(C)C)CO2)c2ccccc21 (stereo not drawn)	.	-5%	?	24%	1%	15µM*
Sc1oc(-c2ccccc2)cc1C=Nc1ccccc1	12%	0%	5.8µM*	?	-9%	16µM*
COc1ccc(C(=O)Cn2c(=N)n(C)c3ccccc32)cc1	-2%	-1%	?	-18%	1%	21µM*
O=C(CN1C(=O)CCSc2ccc(S(=O)(=O)N3CCOCC3)cc21)Nc1ccccc1Cl	-5%	-9%	?	11%	-14%	-29%
Cc1ccc2c(=O)cc(C(=O)Nc3sc4c(c3C(=O)NCC3CCCO3)CCCC4)oc2c1C (stereo not drawn)	5%	-6%	-3%	9%	.	-17%
COc1ccc(OC)c(-c2ccc(C(=O)O)o2)c1	5%[234 µM]	?	.	-25%	.	.
O=S(=O)(c1ccc2nc(Nc3cccc(F)c3)ccc2c1)N1CCCC1	5%	-2%	23µM*	24%	.	?
COCCCn1c(O)c(/C=C2\N=C(C#N)C(=Nc3ccc(C)cc3)O2)sc1=S	8%	-4%	?	-1%	10%	3.3µM*
O=c1c(-c2cccc(Cl)c2)nc2cncnc2n1-c1ccccc1	.	-14%	8%	-1%	.	2%
CC(C)Cn1c(N)c(C(=O)COC(=O)c2nccnc2N)c(=O)n(C)c1=O	1%[56.1 µM]	-8%	-23%	-15%	1%	-6%
CCn1c(=O)c([N+](=O)[O-])c(N2CCSCC2)c2ccccc21	10%	-13%	?	-14%	-17%	23µM*
CC(=O)Nc1ccc(NC(=O)CSc2nc(N)c(NC(=O)c3ccco3)c(=O)[nH]2)cc1	-11%	-29%	?	2%	-11%	?
CC(C)(C)OC(=O)NCCCCC1=CC2=CC(=O)C(C)(OC(=O)C3CCCC3)C(=O)C2=CO1 (stereo not drawn)	4%	.	.	8%	.	.
Cc1cc(C)n(CCC(=O)N/N=C/c2ccc(Br)c([N+](=O)[O-])c2)n1	0%	2%	-5%	-13%	-15%	-28%
CCOC(=O)CCc1c(C)c2ccc(OCc3cc([N+](=O)[O-])ccc3OC)cc2oc1=O	3%	-3%	26µM*	0%	-6%	23µM*
CCOC(=O)C1(Cc2cccc(OC)c2)CCN(C/C=C/c2ccccc2)CC1	5%	42%	16µM*	-8%	-9%	18µM*
COc1cc(/C=N/NC(=O)c2cc(C)oc2C)ccc1O	3%	-5%	-10%	17%	1%	-16%
CCN1CCN(C(=O)Cn2cnc3sc(C)c(S(=O)(=O)N4CCN(c5ncccn5)CC4)c3c2=O)CC1	0%	-3%	3%	-3%	-3%	1%
SMILES	TDP1 block	GCN5L2 inh	TDP1 cell CPT	VDR inh	PLK1 PBD inh	TDP1 cell noCPT
COc1ccccc1C(=O)Nc1ccc2oc(-c3ccc(F)cc3)nc2c1	5%	-29%	18µM*	13%	-9%	?
COc1cccc(CSc2nc(-c3ccccc3F)nc3c2Cc2c(CO)cnc(C)c2O3)c1	-5%	-4%	?	-3%	.	21µM*
COC(=O)[C@]12CCCCC=C1N(Cc1ccc(Cl)cc1Cl)C(=O)[C@H](CC(=O)NCc1ccc(C)o1)C2	.	.	?	.	-18%	16µM*
O=C(CSc1nnc(Cc2cccs2)n1Cc1ccco1)Nc1cc(Cl)cc(Cl)c1	0%	-22%	26µM*	0%	-13%	?
COc1cc(OC)c(OC)cc1/C=C1\CCC/C(=C\c2cc(OC)c(OC)cc2OC)C1=O	.	-10%	?	-13%	1%	23µM*
Cc1nn(-c2ccc(Cl)cc2Cl)c(C)c1C(=O)O	8%	-6%	0%	-13%	-8%	-6%
COC(=O)C1(c2ccccc2)NC(c2ccc(O)cc2)C2C(=O)N(c3ccc4c(c3)OCO4)C(=O)C21 (stereo not drawn)	.	3%	-21%	-2%	-17%	-5%
COc1ncccc1-c1cc2nc(NCCCN(C)C)n(C)c(=O)c2s1	.	.	8.2µM*	.	-10%	8.2µM*
CCCCCn1c(CCCNC(=O)c2ccccc2)nc2ccccc21	6%	1%	23µM*	-16%	.	21µM*
CCc1ccccc1NC(=O)C(=O)NCC(c1cccnc1)N1CCc2ccccc21 (stereo not drawn)	4%	1%	?	-5%	.	21µM*
Nc1ccc(N2CCOCC2)c(S(=O)(=O)Nc2ccccc2Cl)c1	5%	-6%	-18%	21%	-4%	2%
CC1(C)CC(=O)N(CC(=O)NCc2ccc(F)cc2)c2ccccc2S1(=O)=O	-3%	-3%	-8%	-10%	-6%	-19%
COc1cc(/C=C/C(=O)OCC(=O)N2CCc3ccccc3C2)ccc1O	5%	-2%	?	-15%	-1%	?
O=C(OCc1ccccc1F)c1cnc(Cl)c(Cl)c1	89µM*	-5%	28%	-10%	-18%	1%
O=C1Nc2cc(C(=O)NCCN3CCCCCC3)ccc2S/C1=C/c1ccccc1F	.	.	7.3µM*	.	-1%	3.7µM*
COc1ccc(N(CC(=O)N/N=C/c2ccc(OC)cc2OC)S(=O)(=O)c2ccccc2)cc1	.	-18%	-4%	-8%	-10%	-21%
O=C(COC(=O)c1cccc([N+](=O)[O-])c1)Nc1ncc(Br)s1	1%	-2%	4%	-1%	0%	1%
C[C@@H]1O[C@@H](O[C@@H]2C(=O)c3c(O)cc(O)cc3O[C@H]2c2ccc(O)c(O)c2)[C@H](O)[C@H](O)[C@H]1O	-8%	-3%	0%	9%	-3%	-5%
O=C(N/N=C/c1c(O)ccc2ccccc12)c1ccc(CO)nc1	5%	-8%	4.6µM*	-7%	38%	4.6µM*

Compound activity from PubChem BioAssay.
